Results filed as inconclusive are left out. Entries that show only a call come without a potency. Unmarked numbers belong to inactive results. Active and inactive are the calls of the source. The call rests on the fitted dose curve; in most records, active means well fitted cell-killing curve with a large enough effect; inconclusive means small, poorly fitted or top-dose-only effect, or effect the other way; inactive means flat fitted curve, though single readings scatter.
Test system: Tov112D
Assay: Primary qHTS to identify gynecologic anti-cancer compounds using libraries of approved drugs and bioactive compounds (AID 1345084); further: nearly all actives have a fitted effect of over 55% in size
Settings: Gynecologic cancer cell panel viability, ATPlite luminescence, 48 h; series mostly up to 57.5 µM
Method in brief: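 Cells, 1,000 per well, were allowed to settle for 16 h at 37 C before compound addition. Five concentrations were tested for 48 h, and viability was read by ATPlite luminescence after 15 min at room temperature.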

Row | Compound | Potency | activity change, negative = cytotoxicity
1 | CC1(C)C(=O)N2c3ccccc3[C@]3(CC(n4cnc5ccccc5c4=O)C(=O)O3)[C@H]2N1O (some centres not stated) | inactive | –
2 | CC(=O)OC[C@@]12[C@@H](OC(C)=O)C[C@@H](C)[C@](C)([C@@H]3C[C@H]4C=CO[C@H]4O3)[C@H]1CCC[C@]21CO1 | inactive | –
3 | COC1CC(=O)C23C(=O)NC(CC(C)C)C2C(C)C(C)=CC3/C=C(\C)CCC1O (configuration not stated) | inactive | –
4 | CC(=O)c1c(O)cc2cccc3c2c1CC(C)(O)O3 (configuration not stated) | inactive | –
5 | C/C=C(\C)C(=O)O[C@@H](C)[C@H]1CC[C@]2(O)C3CCC4C[C@@H](OC5CC(OC)C(OC6CC(OC)C(OC7CC(OC)C(OC8OC(C)C(OC9OC(CO)C(O)C(O)C9O)C(OC)C8O)C(C)O7)C(C)O6)C(C)O5)CC[C@]4(C)C3[C@H](O)[C@@H](O)[C@]12C (some centres not stated) | – | 8.06% [at 6.55 µM]
6 | C/C=C/C=C/C(CC(=O)O)Nc1ccc(C=O)cc1 (configuration not stated) | inactive | –
7 | C=C1CC[C@H]2[C@@](C)(CCC(O)[C@@]2(C)CO)[C@@H]1C/C=C(/C(=O)O)C(O)CO (some centres not stated) | inactive | –
8 | COc1cc(C[C@H]2COC(=O)[C@@H]2Cc2ccc(O)c(OC)c2)ccc1O | inactive | –
9 | C#Cc1cnc2[nH]c(=O)n(C(CC)CC)c2n1 | inactive | –
10 | N[C@@H](CC(=O)N1CCn2c(nnc2C(F)(F)F)C1)Cc1[nH]nc2c(F)c(F)ccc12 | inactive | –
11 | CC1(C)CCC2(C(=O)OC3OC(COC4OC(CO)C(O)C(O)C4O)C(O)C(O)C3O)CCC3(C)C(=CCC4C5(C)CCC(O)C(C)(C(=O)O)C5CCC43C)C2C1O (configuration not stated) | – | -1.2% [at 11.6 µM]
12 | CC(=O)c1c(C)cc(O)cc1O[C@@H]1O[C@H](CO)[C@@H](O)[C@H](O)[C@H]1O | inactive | –
13 | CC1CC(O)CC(C)(C)C1(O)CCO (configuration not stated) | inactive | –
14 | C(#Cc1cccc(CN2CCOCC2)c1)CCN1CCCCC1 | inactive | –
15 | COC(=O)[C@]12C(=O)C(C)=C(O)[C@@]1(C)C(C)=CC1[C@@]34CC[C@@H](OC(C)=O)C(C)(C)C3[C@H](C[C@]12C)OC4=O (some centres not stated) | inactive | –
16 | CC(=O)C1CCC2(C)C3=C(CCC12C)C1(C)CCC(=O)C(C)(C)C1CC3 (configuration not stated) | inactive | –
17 | N#Cc1ccnc(N2C(=O)CC[C@H]2C(=O)N(c2cncc(F)c2)[C@H](C(=O)NC2CC(F)(F)C2)c2ccccc2Cl)c1 | inactive | –
18 | CC(C)CNC(=O)/C=C/CCCCc1ccc2c(c1)OCO2 | inactive | –
19 | O=C(c1ccccn1)c1cnn2c(-c3ccncc3)ccnc12 | inactive | –
20 | C=CC(C)(O)CC/C=C(/C)C(=O)OC1C(OC2OCC(OC3OC(CO)C(O)C(O)C3O)C(OC3OCC(O)C(OC4OC(C)C(O)C(O)C4O)C3O)C2O)COC(OC(=O)C23CCC(C)(C)CC2C2=CCC4C5(C)CCC(OC6OC(CO)C(OC7OC(CO)C(O)C(OC8OCC(O)C(O)C8O)C7O)C(O)C6O)C(C)(C)C5CCC4(C)C2(C)CC3O)C1O (configuration not stated) | – | 0.487% [at 6.55 µM]
21 | Nc1ncnc2c1ncn2[C@H]1CCCO1 | inactive | –
22 | Clc1ccc2c(c1)C1=NCCN1c1c(-c3noc(C4CC4)n3)ncn1-2 | inactive | –
23 | C[C@@H]1O[C@@H](O[C@H]2[C@H](O)[C@@H](C(=O)O)O[C@@H](O[C@H]3CC[C@@]4(C)C(CC[C@]5(C)C4CC=C4C6CC(C)(C)CC[C@]6(C(=O)O)CC[C@]45C)C3(C)C)[C@@H]2O[C@@H]2O[C@H](CO)[C@@H](O)[C@H](O)[C@H]2O)[C@H](O)[C@H](O)[C@H]1O (some centres not stated) | – | 0.16% [at 11.6 µM]
24 | C=CC1(C)CC(O)C2(CCC3C(C)(C(=O)O)CCCC3(C)C2=O)C1 (configuration not stated) | inactive | –
25 | C=CC(C)(O)CC/C=C(\C)C(=O)OC1CC2(C(=O)O)CCC3(C)C(=CCC4C5(C)CCC(OC6OC(COC7OCC(O)C(O)C7O)C(O)C(OC7OCC(O)C(O)C7O)C6OC6OC(CO)C(O)C(O)C6OC6OCC(O)C(O)C6O)C(C)(C)C5CCC43C)C2CC1(C)C (configuration not stated) | – | 4.31% [at 6.55 µM]
26 | O=C(/C=C/c1ccc(O)cc1)OCC1=CC2OC(=O)C3=CO[C@@H](O[C@@H]4O[C@H](CO)[C@@H](O)[C@H](O)[C@H]4O)[C@H]1[C@@H]32 (some centres not stated) | inactive | –
27 | CC1OC(OC2C(CO)OC(OCC3OC(OC(=O)C45CCC(C)(C)CC4C4=CCC6C7(C)CCC(OC8OC(C(=O)O)C(O)C(OC9OC(CO)C(O)C(O)C9O)C8O)C(C)(C)C7CCC6(C)C4(C)CC5)C(O)C(O)C3O)C(O)C2O)C(O)C(O)C1O (configuration not stated) | – | 0.769% [at 6.55 µM]

— PubChem BioAssay (NCATS)
